A selection: hits, their analogues and other compounds. The true share with any hit is near 2.1%.
KLF5 inhibitor: kruppel-like factor 5 inhibition; DLD-1 KLF5 promoter-luciferase reporter, luminescence; inhibition, % at 5 µM; hit rate 0.23% among 290,000;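 active means inhibition above a per-plate limit of that plate's mean compound inhibition plus 3 SD, cut at about 60% in these data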;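 further: 0% = DMSO wells and 100% = LY294002 at 200 µM; higher means less KLF5 promoter-driven luciferase light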
IEC-6 tox: IEC-6 cytotoxicity, counter-screen for KLF5 inhibitors | inhibition, % at 5 µM | hit rate 0.78% among 290,000 | luminescence viability; in the data active means inhibition above about 22%;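 further: 0% = plate median of test compound wells and 100% = cytotoxic reference compound wells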
BaF3 tox: parental Ba/F3 viability inhibition as JAK2V617F counter-screen. CellTiter-Glo ATP luminescence. inhibition, % at 5.6 µM. hit rate 1.1% among 220,000. AID 1486;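 active means inhibition above a per-campaign cutoff, the mean inhibition of all tested compounds plus 3 SD, cut at about 27% in these data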;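 further: 0% = DMSO wells and 100% = JAK Inhibitor I control wells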
aSyn 5UTR inh: MLPCN primary screen, SNCA 5' untranslated region | alpha-synuclein 5'UTR reporter, inhibitor activity | hit rate 0.82% among 300,000 | AID 1813 | inhibition, % (tested at 7.5 µM); in the data active means inhibition above about 60%;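 further: H4 neuroglioblastoma cells stably carrying SNCA 5'UTR luciferase fusion; 0% = DMSO wells and 100% = positive control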
Ba/F3 V617F tox: reduce viability of Ba/F3 cells dependent on JAK2V617F | inhibition, % at 5.6 µM | AID 1446 | Ba/F3 EpoR-JAK2V617F viability, ATP luminescence | hit rate 1.1% among 220,000;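 active means inhibition above the campaign mean plus 3 SD over all tested compounds, cut at about 24% in these data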;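 further: cytokine-independent growth of Ba/F3 cells driven by EpoR plus mutant JAK2; 0% = DMSO-treated cells and 100% = JAK inhibitor I control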
APP 5UTR inh: APP translation inhibition | SH-SY5Y APP 5'UTR-luciferase reporter, luminescence | inhibition, % at 2 µM | hit rate 0.82% among 190,000;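 active means inhibition above a set limit, derived from the sample mean plus 3 SD, cut at about 45% in these data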
An asterisk follows results filed as active.

Screening CN1/C(=C\C(=O)Nc2ccc(Cl)cc2)C(C)(C)c2ccccc21 returned KLF5 inhibitor -42.3, IEC-6 tox -2.1, BaF3 tox 4.3, aSyn 5UTR inh -6.6, Ba/F3 V617F tox 1.4 and APP 5UTR inh -30.5.
Screening NS(=O)(=O)c1ccc(CCNS(=O)(=O)Cc2ccc(Cl)cc2)cc1 returned KLF5 inhibitor -1.3, IEC-6 tox -4.5 and aSyn 5UTR inh 5.0.
`COc1ccc(CCN2C(=O)NC(NS(=O)(=O)c3ccccc3)(C(F)(F)F)C2=O)cc1OC` (centres undefined) gave KLF5 inhibitor -7.4, IEC-6 tox -3.5 and aSyn 5UTR inh 0.8.
Screening COc1ccccc1NC(=O)c1ccccc1NC(=O)c1cccs1 returned KLF5 inhibitor -5.7, IEC-6 tox -0.5 and aSyn 5UTR inh -1.4.
For COc1ccc(NS(=O)(=O)c2ccc3oc(SC(C)C(N)=O)nc3c2)cc1 (centres undefined) the results were KLF5 inhibitor -34.0, IEC-6 tox 6.8 and aSyn 5UTR inh -12.0.
`O=C1C(Nc2cccc(O)c2)=C(N2CCCCC2)C(=O)c2ccccc21` gave KLF5 inhibitor -33.5, IEC-6 tox -4.3, BaF3 tox 99.1*, aSyn 5UTR inh -14.0, Ba/F3 V617F tox 86.6* and APP 5UTR inh -5.0.
For CC(C)C(=O)Nc1ccc(C(=O)N/N=C/c2cc(Br)cc(Br)c2O)cc1 the results were KLF5 inhibitor -36.5, IEC-6 tox 0.1, BaF3 tox 5.2, aSyn 5UTR inh 7.7, Ba/F3 V617F tox 3.3 and APP 5UTR inh 45.7*.
Screening CN(C)CCCNC(=O)c1ccccn1 returned KLF5 inhibitor 7.3, IEC-6 tox 2.0, BaF3 tox 0.9, aSyn 5UTR inh 11.0, Ba/F3 V617F tox -3.8 and APP 5UTR inh -3.0.
O=C(NNC(=S)Nc1ccc(F)cc1)c1ccccc1OC(F)F was read as KLF5 inhibitor -18.8, IEC-6 tox -1.7, BaF3 tox 4.7, aSyn 5UTR inh -62.7, Ba/F3 V617F tox -0.7 and APP 5UTR inh 12.5.
c1ccc(Nc2ncnc3sccc23)cc1 was read as KLF5 inhibitor -24.6, IEC-6 tox 10.1 and aSyn 5UTR inh -16.7.
`Cc1n(CC(=O)c2ccc(F)cc2)c2ccccc2[n+]1C` gave KLF5 inhibitor -18.8, IEC-6 tox 4.8, BaF3 tox 27.8*, aSyn 5UTR inh 5.5, Ba/F3 V617F tox 14.8 and APP 5UTR inh 6.5.
`Cc1ccc(C(=O)NCCc2cccs2)cc1` gave KLF5 inhibitor 39.5, IEC-6 tox -2.9, BaF3 tox 9.5, aSyn 5UTR inh 73.2*, Ba/F3 V617F tox 0.9 and APP 5UTR inh -83.1.
`CC(C)Oc1ncnc2c1[nH]c1ccccc12` gave KLF5 inhibitor -35.0, IEC-6 tox 6.2, BaF3 tox 36.3*, aSyn 5UTR inh -35.2 and Ba/F3 V617F tox 0.3.
`Cc1ccc(C(=O)Nc2ncc([N+](=O)[O-])s2)cc1` gave KLF5 inhibitor 86.9*, IEC-6 tox 14.3 and aSyn 5UTR inh 68.9*.
Screening CCCC[n+]1c2ccccc2cc2ccccc21 returned KLF5 inhibitor -26.0, IEC-6 tox -4.6 and aSyn 5UTR inh -1.0.
CC(=O)c1cn(CC(=O)Nc2ccc(C)cc2C)c2ccccc12 was read as KLF5 inhibitor 8.8, IEC-6 tox 2.3, BaF3 tox 38.8*, aSyn 5UTR inh 10.3, Ba/F3 V617F tox 25.2* and APP 5UTR inh 13.5.
O=S(=O)(C/C(=C/CO)S(=O)(=O)c1ccccc1)c1ccccc1 was read as KLF5 inhibitor 27.4, IEC-6 tox 96.3*, BaF3 tox 100.1*, aSyn 5UTR inh -70.8, Ba/F3 V617F tox 100.6* and APP 5UTR inh 79.9*.
CC(C)CN(C(=O)COC(=O)c1c2c(nc3ccccc13)CCC2)c1c(N)n(Cc2ccccc2)c(=O)[nH]c1=O was read as KLF5 inhibitor -3.3, IEC-6 tox -0.8 and aSyn 5UTR inh 14.4.
For CCN(CC(=O)Nc1c(F)cccc1F)C(=O)c1cccnc1Sc1ccccc1 the results were aSyn 5UTR inh 14.5.
COc1ccccc1/C=N/Nc1nncc2ccccc12 was read as KLF5 inhibitor -56.5, IEC-6 tox 6.0, BaF3 tox 4.2, aSyn 5UTR inh -131.5, Ba/F3 V617F tox -1.5 and APP 5UTR inh -36.5.
For O=C(Cn1c(-c2ccccn2)nc2ccccc21)N/N=C/c1cccnc1 the results were KLF5 inhibitor -33.7, IEC-6 tox 7.6, BaF3 tox -0.1, aSyn 5UTR inh 10.7 and Ba/F3 V617F tox 3.4.
`CN(C)c1ccc([C@@H]2[C@@H]([N+](=O)[O-])[C@H]3C=Cc4ccccc4N3[C@H]2C(=O)c2ccc(Cl)cc2)cc1` gave KLF5 inhibitor -0.8, IEC-6 tox 0.0, BaF3 tox 40.0*, Ba/F3 V617F tox 6.8 and APP 5UTR inh -44.2.
`Cc1ccc(CSc2nnc(SCC(=O)N/N=C/C=C/c3ccccc3[N+](=O)[O-])s2)cc1` gave KLF5 inhibitor -6.2, IEC-6 tox 2.5, BaF3 tox 9.9, aSyn 5UTR inh 89.3*, Ba/F3 V617F tox 1.1 and APP 5UTR inh 36.2.
`O=[N+]([O-])c1ccc(N2CCN(C(=S)Nc3cccc(F)c3)CC2)cc1` gave KLF5 inhibitor -5.8, IEC-6 tox 3.5, BaF3 tox 32.4*, aSyn 5UTR inh 19.8, Ba/F3 V617F tox 27.9* and APP 5UTR inh -1.1.
`C=C(C)COc1ccc(-c2[nH]ncc2-c2ccccc2OC)c(O)c1` gave KLF5 inhibitor -7.2, IEC-6 tox 0.0, BaF3 tox 1.9, aSyn 5UTR inh -33.7, Ba/F3 V617F tox -2.3 and APP 5UTR inh -6.8.
O=C(Nc1ccc(C(=O)Nc2ccccc2Cl)cc1)c1cccnc1 was read as KLF5 inhibitor -68.8 and IEC-6 tox 0.7.
For O=C(NC(=Nc1ccccc1)N1CCOCC1)Nc1ccccc1 the results were KLF5 inhibitor -12.4, IEC-6 tox 0.5, BaF3 tox 95.8*, aSyn 5UTR inh -36.0, Ba/F3 V617F tox 1.1 and APP 5UTR inh -16.6.
`O=C(Cn1cnc2ccccc21)Nc1ccc(SC(F)F)cc1` gave KLF5 inhibitor -55.1, IEC-6 tox 9.5, BaF3 tox 49.9*, aSyn 5UTR inh -9.6, Ba/F3 V617F tox 35.8* and APP 5UTR inh 15.0.
For Cc1ccccc1NC(=S)N1CCN(c2ccccc2)CC1 the results were KLF5 inhibitor -20.8, IEC-6 tox -5.8 and aSyn 5UTR inh 6.8.

Screening data (PubChem)
